Screening data (PubChem)
SRC2 inh – inhibition of GAL4-SRC2 driven luciferase reporter, primary screen, SRC2 inhibitor project, cell-based, luminescence | Nuclear receptor coactivator 2 (Homo sapiens), Q15596 | HEK293 GAL4-SRC2 luciferase reporter | inhibition, % at 9 µM | actives 0.17% (n = 370,000);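 active means inhibition above the mean inhibition of all tested compounds plus 3 SD, set per campaign, cut at about 52% in these data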;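 further: 0% = DMSO treated cells and 100% = cells given Gossypol at 36 µM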
SRC3 inh – SRC3 coactivator transcriptional activity inhibitors, primary screen, cell-based, luminescence | actives 0.17% (n = 360,000) | HEK293 GAL4-SRC3 luciferase reporter | AID 588352, 2011 | inhibition, % at 3.6 µM;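 active means inhibition above a per-campaign cutoff, the mean of all compounds plus 3 SD, cut at about 60% in these data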;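 further: 0% = DMSO-treated cells and 100% = gossypol-treated cells at 36 µM; higher means less SRC3-driven luciferase light from the GAL4 reporter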
Gli-Sufu block – Gli-Sufu pathway antagonists, primary screen, luciferase luminescence, Sufu-KO-LIGHT cells, uHTS. Sufu-KO-LIGHT fibroblasts, Gli luciferase reporter luminescence. inhibition, % at 5 µM. actives 0.74% (n = 340,000). AID 588413, 2011;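 active means inhibition above about 55%, limit read from the data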;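 further: 0% = DMSO-treated cells and 100% = wells with medium but no cells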
COUP-TFII inh – NR2F2 transcriptional activity inhibitors, primary screen, cell-based, luciferase reporter, HEK293T, luminescence. COUP transcription factor 2 (Homo sapiens), P24468. HEK293T NGFI-A luciferase reporter. inhibition, % at 8.6 µM. actives 0.7% (n = 370,000);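 active means inhibition above a per-plate cutoff, mean inhibition of test wells between control levels plus 3 SD, cut at about 38% in these data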;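 further: cells cotransfected with COUP-TFII expression vector driving the NGFI-A reporter; 0% = median of COUP-TF2 test wells and 100% = reporter-only cells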
SRC1 inh – SRC1 coactivator transcriptional activity inhibitors, primary screen, cell-based, luminescence. Nuclear receptor coactivator 1 (Homo sapiens), Q15788. inhibition, % at 3.6 µM. HEK293 GAL4-SRC1 luciferase reporter. AID 588354, 2011. actives 0.12% (n = 360,000);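 active means inhibition above the campaign mean plus 3 SD, with each screening campaign given its own cutoff, cut at about 60% in these data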;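 further: 0% = DMSO treated cells and 100% = gossypol at 36 µM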
LRH-1 inv ag – LRH-1 (NR5A2) inverse agonists, primary screen, cell-based, luminescence, HEK293T, StAR-luciferase reporter; Nuclear receptor subfamily 5 group A member 2 (Homo sapiens), O00482; LRH-1 transfected, 24 h; inhibition, % at 3.6 µM; actives 0.13% (n = 360,000); AID 602396, 2012;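 active means inhibition above the mean inhibition of all tested compounds plus 3 SD, cut at about 73% in these data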;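 further: 0% = DMSO wells and 100% = reporter-only cells lacking LRH-1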
Target sequence (O00482 whole entry, looked up): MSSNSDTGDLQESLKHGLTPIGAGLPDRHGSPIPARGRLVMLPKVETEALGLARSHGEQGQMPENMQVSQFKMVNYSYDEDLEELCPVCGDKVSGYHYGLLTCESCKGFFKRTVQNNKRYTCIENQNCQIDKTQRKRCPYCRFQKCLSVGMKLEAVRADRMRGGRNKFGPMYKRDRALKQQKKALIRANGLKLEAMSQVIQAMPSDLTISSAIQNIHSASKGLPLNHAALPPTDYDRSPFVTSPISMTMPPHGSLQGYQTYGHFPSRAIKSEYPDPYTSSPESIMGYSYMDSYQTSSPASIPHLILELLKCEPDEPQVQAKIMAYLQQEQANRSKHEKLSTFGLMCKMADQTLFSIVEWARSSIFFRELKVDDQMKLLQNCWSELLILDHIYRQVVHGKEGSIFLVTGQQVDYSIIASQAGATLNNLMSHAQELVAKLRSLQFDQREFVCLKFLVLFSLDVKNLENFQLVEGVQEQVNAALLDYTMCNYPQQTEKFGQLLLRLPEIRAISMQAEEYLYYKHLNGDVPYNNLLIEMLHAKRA
Gli antag conf – Gli-SUFU pathway antagonists, confirmation, single concentration, luciferase luminescence, Sufu-KO-LIGHT cells. shares compounds with Gli-Sufu block. Gli luciferase reporter. inhibition, % at 5 µM. actives 40% (n = 2,500). AID 602428, 2012;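 active means mean inhibition at 5 µM reaching about 45%, limit read from the data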;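 further: plate controls were DMSO-treated cells for no effect and wells lacking cells for full effect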
SufuKO cytotox – cytotoxicity in Sufu-KO-LIGHT cells, confirmation, cytotoxicity control for Gli-SUFU antagonist project, cell-based, ATP luminescence, single concentration | AID 651994, 2013 | actives 32% (n = 2,500) | shares compounds with Gli-Sufu block | cytotoxicity, % at 5 µM;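 active means mean cytotoxicity at 5 µM above about 25%, limit read from the data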;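 further: cells exposed to compound overnight for roughly 16 to 18 hours; plate controls were DMSO wells with cells for no effect and medium without cells for full effect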
Wnt3a cs – Wnt3a reporter signal inhibition, confirmation, counter-screen for Gli-SUFU antagonist project, Wnt-LIGHT cells, luminescence, single concentration; Wnt3a-driven luciferase reporter; actives 20% (n = 2,500); AID 651995, 2013; shares compounds with Gli-Sufu block; inhibition, % at 6.25 µM;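 active means mean inhibition above about 25%, limit read from the data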
* marks the source's active call; other numbers are inactive results; · = not tested or not shown. The list is not random: actives were taken first. Their share in the collection is about 1.2%.

SMILES	SRC2 inh	SRC3 inh	Gli-Sufu block	COUP-TFII inh	SRC1 inh	LRH-1 inv ag	Gli antag conf	SufuKO cytotox	Wnt3a cs
Oc1ccccc1-c1cc(-c2cccc(F)c2)n[nH]1	-49	-104	14	-36	-125	-126	·	·	·
O=C(/C=C/c1cccnc1)c1ccc([N+](=O)[O-])cc1	0	16	-22	7	-18	3	·	·	·
CCOc1ccc(-n2c(SCc3ccc(C#N)cc3)nnc2-c2cccnc2)cc1	4	3	95*	8	-4	4	27	4	-24
CCOC(=O)CNC1CC(=O)N(c2ccc(Br)cc2)C1=O (stereo not drawn)	8	-16	77*	-17	-9	6	15	14	-9
COc1cccc(C=NNC(=S)NC2CC3CCC2C3)c1O (stereo not drawn)	-31	·	·	-29	·	·	·	·	·
O=C(c1ccc(OC2CCN(Cc3ccc(F)cc3)CC2)cc1)N1CCCC1	11	2	55*	-8	2	15	16	8	11
COc1ccc2nc(-c3ccc(CN4CCC(c5nc6ccccc6[nH]5)CC4)cc3)c(-c3ccccc3)nc2c1	0	·	·	2	·	·	·	·	·
CCCCCCc1cc2cc(C(=O)Nc3ccccc3)c(=O)oc2cc1O	-18	11	73*	-14	4	11	64*	30*	79*
c1ccc2[nH]c(N3CCOCC3)nc2c1	-2	-1	-4	-2	-4	5	·	·	·
CCCCOC(=O)C[N+](C)(C)CCOC1CC2CCC1(C)C2(C)C (stereo not drawn)	17	9	69*	-2	11	8	72*	37*	2
COc1ccc2c(C)cc(SCC(=O)c3ccc4c(c3)OCO4)nc2c1	-3	4	64*	11	2	16	27	14	5
O=C(Nc1cccc(Cl)c1)c1ccc(F)c(S(=O)(=O)NCc2ccc3c(c2)OCO3)c1	23	7	89*	10	-11	-4	12	-1	-11
Cc1ccc(NC(=O)C2(C)CCN2C(=O)C2(c3ccc(Cl)cc3)CC2)cc1 (stereo not drawn)	21	-25	·	13	-16	-23	·	·	·
COc1ccc(C(=O)NNC(=O)CCC(=O)Nc2ccc(C)cc2C)cc1	0	3	4	-19	-7	2	·	·	·
COc1ccc(C2CC(=O)C(c3cc(OC)c(OC)c(OC)c3)=CN2Cc2ccccc2)cc1 (stereo not drawn)	3	·	·	-14	·	·	·	·	·
COC(=O)C12C=C3CC(c4ccc(C(F)(F)F)cc4)=C3C(=O)N1Cc1[nH]c3ccccc3c1C2 (stereo not drawn)	9	·	·	3	·	·	·	·	·
COc1cccc2sc(=NC(=O)CS(=O)(=O)c3ccc(Cl)cc3)n(C)c12	5	-7	73*	-5	18	18	79*	29*	40*
CCCC(=O)NC1CCc2cc(OC)c(OC)c(OC)c2-c2ccc(OC)c(=O)cc21 (stereo not drawn)	6	22	56*	-66	-17	20	58*	64*	-2
COCCCN1C(=O)[C@H](CC(=O)NCCC(C)C)[C@]2(C(=O)OC)CCCCC=C12	-11	·	·	4	·	·	·	·	·
Cc1ccc(NC(=O)Cn2nc(-c3ccccc3Cl)ccc2=O)c(Br)c1	-33	-13	57*	-5	-10	-3	14	20	-7
COc1ccc(CCN(C(=O)C(F)(F)F)C(C(=O)NC2CCCC2)c2cccs2)cc1 (stereo not drawn)	11	12	51	12	6	-6	10	21	-10
Cc1nc(N2CCN(Cc3ccccc3)CC2)nc2c1C(=O)CC(C)C2 (stereo not drawn)	1	-7	-9	14	-7	-19	·	·	·
COc1ccc(-n2c(SCC(=O)Nc3ccc(Oc4ccccc4)cc3)nnc2-c2ccco2)cc1	26	·	·	-2	·	·	·	·	·
COc1ccc(S(=O)(=O)Cc2ccc(C(=O)NCC(OC)OC)o2)cc1	28	3	54	0	-1	11	20	11	1
CCS(=O)(=O)N(C)C[C@@H]1OCc2ccccc2-c2c(n(C)c3ccccc23)C(=O)N([C@H](C)CO)C[C@@H]1C	8	·	·	-2	·	·	·	·	·
SMILES	SRC2 inh	SRC3 inh	Gli-Sufu block	COUP-TFII inh	SRC1 inh	LRH-1 inv ag	Gli antag conf	SufuKO cytotox	Wnt3a cs
CCc1nnc(NC(=O)C(C)C)s1	14	5	93*	-2	7	10	11	-14	5
CC(=O)N1CCN(c2ccnc3cc(Cl)ccc23)CC1	32	21	9	8	9	12	·	·	·
COc1ccc(N2CCN(C(C)C(=O)N3CCc4ccccc43)CC2)cc1 (stereo not drawn)	11	-8	-13	4	4	14	·	·	·
CC(CCN1CCC(C(O)(c2ccccc2)c2ccccc2)CC1)Oc1cccc(Br)c1 (stereo not drawn)	2	·	·	18	·	·	·	·	·
COc1ccc2cc3[n+](cc2c1O)CCc1cc2c(cc1-3)OCO2	-7	·	·	-3	·	1	·	·	·
O=S1(=O)c2ccc(N3CCC[C@@H]3CO)cc2O[C@@H]2CCN1C2	-43	·	·	-2	·	·	·	·	·
COCCNc1nc2c(c(=O)n(C)c(=O)n2C)n1Cc1cccc(C)c1	27	-8	61*	21	2	11	63*	25*	24
CN(c1ccccc1C(N)=O)S(=O)(=O)c1ccccc1	0	13	52	12	-17	5	12	9	19
CC(C)C(NS(=O)(=O)c1cccc2nsnc12)C(=O)NC1CCCCC1C (stereo not drawn)	·	1	58*	·	1	9	28	4	-9
CC(C)Sc1nc(-c2ccccc2)cc(=O)[nH]1	14	-36	69*	4	-29	11	22	4	3
